A short description of test [1]: qHTS drug screen for cell cycle checkpoint inhibitors in PARPi-resistant BRCA-mutant ovarian cancer cell lines. (AID 1963452; calls by dose curve). The settings on record: PEO1/OlaR viability, CellTiter-Glo luminescence, 96 h; for Z-AUC: stronger effect = lower value. A digest of the protocol:
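PEO1, PEO4 and PEO1/OlaR ovarian cancer cells, 600 per well, exposed 96 h at 37C to a dilution series. Viability read by CellTiter-Glo luminescence, normalized to DMSO and empty wells; activity summarized as Z-AUC.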
A general note: qHTS replaces the single test concentration by a dilution series.

A short description of test [2]: qHTS profiling for inhibitors of Plasmodium falciparum proliferation (AID 504749).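 For activity, negative = inhibition: 0% = DMSO vehicle and full inhibition = artemisinin control.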 Note: nearly all actives have a fitted effect of over 60% in size. The settings on record: P. falciparum in erythrocytes, SYBR Green DNA, 72 h. A digest of the protocol: (§1)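 SYBR Green fluorescence of parasite DNA, read after lysis and overnight dark incubation, measured growth over 72 h in erythrocyte culture at 0.3% parasitemia and 2.5% hematocrit. Data normalised to DMSO and 0.29 uM artemisinin, with plate-drift correction.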

For another test, the system named is 3D7. The description is as above. The settings on record: P. falciparum in erythrocytes, SYBR Green DNA, 72 h; series mostly up to 28.7 µM. A digest of the protocol:
as §1

A further test relates to 7G8. Described as above. The settings on record: P. falciparum in erythrocytes, SYBR Green DNA, 72 h; series mostly up to 28.7 µM. Put shortly: as §1
For a further test, the system named is AA1029. Described as above. The settings on record: P. falciparum in erythrocytes, SYBR Green DNA, 72 h; series mostly up to 28.7 µM. Put shortly:
as §1

A further test relates to AS120. The test is described as above. The settings on record: P. falciparum in erythrocytes, SYBR Green DNA, 72 h; series mostly up to 28.7 µM. Put shortly:
as §1

In another test the test system is ATS189. Described as above. The settings on record: P. falciparum in erythrocytes, SYBR Green DNA, 72 h; series mostly up to 28.7 µM. Put shortly: as §1
A further test deals with ATS95. Described as above. The settings on record: P. falciparum in erythrocytes, SYBR Green DNA, 72 h; series mostly up to 28.7 µM. Put shortly: as §1
Another test concerns C2A. Described as above. The settings on record: P. falciparum in erythrocytes, SYBR Green DNA, 72 h; series mostly up to 28.7 µM. A digest of the protocol:
as §1

[3] abbreviates: measured here: PEO1 parental Z-AUC.
Setting [4] is: at 28.7 µM (top of the series), parasite line A.
[5] abbreviates: at 28.7 µM (top of the series), parasite line B.

Records with an inconclusive call do not appear. Active and inactive are the calls of the source. Unless noted, calls come from the whole dose curve; as a rule, active = well fitted inhibition curve with a large enough effect; inconclusive = small, poorly fitted or top-dose-only effect; inactive = flat fitted curve, though single readings scatter.
Potency is the fitted concentration of half-maximal effect.

For the compound `O=C(Nc1cccnn1)N1CCC(=Cc2cccc(Oc3ccc(C(F)(F)F)cn3)c2)CC1`, the Z-AUC is -0.753 (inactive) in test [1], -0.539 in [1] (setting [3]) and -0.803 in test [1] (measured here: PEO4 Z-AUC).
As for `Cc1cc(C(=O)NNCc2ccccc2)no1`, the activity, negative = inhibition in test [2] (at 12.8 µM (top of the series), parasite line A) was 2.34% (inactive); in test [2] (at 12.8 µM (top of the series), parasite line B), -1.58% (inactive). The Potency entry in the test on 3D7, with 7G8, in the test with AA1029, with AS120, with ATS189 and in the test with ATS95 was “inactive” each time. Also, the Potency result with C2A was “inactive”.
For the compound `O=C(COc1ccc(Cl)cc1)OCCNC12CC3CC(CC(C3)C1)C2`, the activity, negative = inhibition in test [2] (setting [4]) was 9.51% (inactive); in test [2] (setting [5]), 10.7% (inactive). Also, the Potency result in the test on 3D7, in the test with 7G8, with AA1029, in the test on AS120, in the test on ATS189 and in the test with ATS95 was “inactive” in each case. Also, in the test with C2A, the Potency result was “inactive”.
On to `NC(=O)c1ncn(C2OC(CO)C(O)C2O)n1` (stereo not given), for which the activity, negative = inhibition in [2] (setting [4]) is -11.3% (inactive); in test [2] (setting [5]), -20.5% (inactive). For the same compound, the Potency result with 3D7, in the test on AA1029, with AS120, in the test with ATS189 and in the test on ATS95 was “inactive” throughout. Moreover, the Potency in the test on 7G8 was 7940 nM (active).
With `CCOC(=O)[C@H]1O[C@@H]1C(=O)N[C@@H](CC(C)C)C(=O)NCCC(C)C`, the Z-AUC was -0.23 (inactive) in [1], 0.731 in test [1] (setting [3]) and 0.891 in test [1] (measured here: PEO4 Z-AUC).
For `C[C@@H]1CCN(C(=O)CC#N)C[C@@H]1N(C)c1ncnc2[nH]ccc12` the same measures were 1.14 (inactive), 0.765 and 1.24.
For `COc1cc(N2CCC(O)CC2)ccc1Nc1cc(Nc2ccccc2S(=O)(=O)C(C)C)c2cc[nH]c2n1` the same measures were 0.976 (inactive), 1.41 and 0.959.
Regarding `CCCCN(CCCC)C(=O)CN1C[C@H](c2ccc3c(c2)OCO3)[C@@H](C(=O)O)[C@@H]1c1ccc(OC)cc1`, the Z-AUC in test [1] is 0.882 (inactive); in test [1] (setting [3]), 0.661; in test [1] (measured here: PEO4 Z-AUC), 0.129.
For `CO[C@@H]1COCC[C@@H]1N[C@@H]1CC[C@@](C(=O)N2CCc3ncc(C(F)(F)F)cc3C2)(C(C)C)C1` the same measures were 0.278 (inactive), 1.21 and 1.12.
On to `C#CCOc1ccc2c(C)cc(=O)oc2c1`, for which the activity, negative = inhibition was 3.33% (inactive) in [2] (setting [4]) and 5.62% (inactive) in test [2] (setting [5]). For the same compound, the Potency entry in the test with 3D7, in the test on 7G8, with AA1029, in the test with AS120, with ATS189 and in the test with ATS95 was “inactive” throughout. Further, the Potency result in the test on C2A is “inactive”.
As to `CCC(=O)NS(=O)(=O)c1ccc(-c2c(-c3ccccc3)noc2C)cc1`, the Z-AUC was -0.948 (inactive) in [1], -1.08 in test [1] (setting [3]) and -1.33 in [1] (measured here: PEO4 Z-AUC).
As to `N#Cc1ccnc(N2C(=O)CC[C@H]2C(=O)N(c2cncc(F)c2)[C@H](C(=O)NC2CC(F)(F)C2)c2ccccc2Cl)c1`, the results for the Z-AUC in test [1], in test [1] (setting [3]) and in test [1] (measured here: PEO4 Z-AUC) were 1.18 (inactive), 1.11 and 1.26, respectively.
As for `CC(C)Nc1cc(-c2c[nH]c(C(=O)N[C@H](CO)c3cccc(Cl)c3)c2)c(Cl)cn1`, the Potency in [1] was 8710 nM (active). Further, the results for the Z-AUC in test [1] (setting [3]) and in test [1] (measured here: PEO4 Z-AUC) were -1.89 and -1.82, respectively.
In the case of `CC1(C)O[C@@H]2C[C@H]3[C@@H]4CCC5=CC(=O)C=C[C@]5(C)[C@H]4[C@@H](O)C[C@]3(C)[C@]2(C(=O)CO)O1`, the Z-AUC is 0.315 (inactive) in test [1], 1.46 in test [1] (setting [3]) and 0.804 in test [1] (measured here: PEO4 Z-AUC).
For `Cc1nn(C)c2c1C(c1ccc(C(F)(F)F)cc1)C(C#N)=C(N)O2` (stereo not given) the same measures were 0.183 (inactive), 1.31 and 1.26.
The corresponding values for `O=C(NC[C@H](O)CN1CCc2ccccc2C1)c1cc(NC2COC2)ncn1` are 0.421 (inactive), 0.62 and 0.347.
For `O=C(c1ccc(NS(=O)(=O)c2cccc3cccnc23)cc1)N1CCN(CC2CC2)CC1` the same measures were -0.157 (inactive), -0.299 and -0.11.
`CCCOc1ccn2c(C(C)=O)cc(-c3ccccc3S(C)(=O)=O)c2c1`: the values for the Z-AUC in test [1], in test [1] (setting [3]) and in test [1] (measured here: PEO4 Z-AUC) were 2.02 (inactive), 1.76 and 1.78, respectively.
For `CCc1nc(C(N)=O)c(Nc2ccc(N3CCC(N4CCN(C)CC4)CC3)c(OC)c2)nc1NC1CCOCC1` the same measures were 1.23 (inactive), 0.97 and 0.904.
Turning to `COc1cc(N2CCC(N(C)C)CC2)ccc1Nc1ncc(Cl)c(Nc2ccccc2P(C)(C)=O)n1`, the Potency in [1] was 436 nM (active). The Z-AUC in [1] (setting [3]) was -1.75; in test [1] (measured here: PEO4 Z-AUC), -1.64.
For `CON(C)C(=O)N1N=C(c2cc(F)ccc2F)S[C@@]1(CCCN)c1ccccc1` the same measures were 8.7 nM (active), -2.66 and -2.54.
Turning to `CCOC(=O)c1ccnc(CNCC(=O)N(CC)CCN(C)C)c1`, the Z-AUC in test [1] is 1.38 (inactive); in test [1] (setting [3]), 0.751; in [1] (measured here: PEO4 Z-AUC) it was 0.779.
As for `CC(O)CO` (stereo not given), the figures for the activity, negative = inhibition in test [2] (setting [4]) and in [2] (setting [5]) were 8.15% (inactive) and 7.84% (inactive), respectively. The Potency result with 3D7, in the test on 7G8, with AA1029, in the test with AS120, in the test on ATS189 and with ATS95 was “inactive” throughout. In addition, the Potency entry with C2A was “inactive”.
In the case of `CN1C(=O)N[C@@H](Cc2c[nH]c3c(Cl)cccc23)C1=O`, the Z-AUC in test [1] was -0.9 (inactive); in test [1] (setting [3]), -0.75; in test [1] (measured here: PEO4 Z-AUC), -0.721.
For `CC(C)(O)CNc1nc(Nc2ccnc(C(F)(F)F)c2)nc(-c2cccc(C(F)(F)F)n2)n1`, the Z-AUC was 0.352 (inactive) in [1], 0.62 in [1] (setting [3]) and 0.79 in [1] (measured here: PEO4 Z-AUC).
In the case of `CN(NC(=O)CC(=O)NN(C)C(=S)c1ccccc1)C(=S)c1ccccc1`, the Z-AUC was 1.67 (inactive) in [1], 1.08 in test [1] (setting [3]) and 1.36 in test [1] (measured here: PEO4 Z-AUC).
`Nc1c(Br)cc(Br)cc1CNC1CCC(O)CC1` (stereo not given): the figures for the activity, negative = inhibition in test [2] (setting [4]) and in test [2] (setting [5]) were 8.81% (inactive) and -8.99% (inactive), respectively. Also, the Potency result in the test with 3D7, with 7G8, in the test on AA1029, in the test on AS120, in the test with ATS189 and in the test on ATS95 was “inactive” each time. For the same compound, the Potency result in the test on C2A is “inactive”.
In the case of `O=C1C(=O)c2ncccc2-c2cccnc21`, the Potency in [2] (parasite line A) was 891 nM (active); in test [2] (parasite line B), 1120 nM (active); with 3D7 it was 891 nM (active); in the test with 7G8, 1000 nM (active); in the test on AA1029, 1000 nM (active); in the test on AS120, 708 nM (active). Also, the Potency with ATS189 is 1410 nM (active); in the test on ATS95, 1000 nM (active); in the test on C2A, 3160 nM (active).

(Values after PubChem BioAssay (NCATS).)
